Assay outcomes: PubChem BioAssay, National Center for Advancing Translational Sciences (NCATS)
A selection: hits, their analogues and other compounds. The true share with any hit is near 19%.
Gal4-VP16 FLuc – counter-screen for ROR gamma inhibitors: Gal4-VP16 reporter; Drosophila S2 Gal4-VP16 UAS-luciferase, luminescence, 20 h; Potency, µM (titrated, usually from 53.6 µM), without a hit: at the highest dose activity, negative = inhibition, actives largely listed as inhibitors; AID 2546; 310,000 tested, 3.5% active;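 note: Gal4-VP16 expression switched on by copper sulfate through the metallothionein promoter; nearly all actives have a fitted effect of over 50% in size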
TDP1 inh – inhibitors of human tyrosyl-DNA phosphodiesterase TDP1 | 350,000 tested, 0.28% active | Potency, µM (titrated, usually from 130 µM), for the others: at the top dose activity change, negative = inhibition, hits mostly inhibitors | AID 485290 | recombinant TDP1, AlphaScreen DNA substrate cleavage; note: nearly all actives have a fitted effect of over 40% in size
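Here, a 5' biotin and 3' phosphotyrosine-FITC DNA oligonucleotide reports Tdp1 activity: intact substrate bridges AlphaScreen beads, while cleavage leaves a 3' phosphate and drops signal. All incubations at room temperature.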
RORgamma inh – ROR gamma (mouse) transcription inhibition; 310,000 tested, 5.4% active; Potency, µM (titrated, usually from 53.6 µM), for inactives: top-dose activity change, negative = inhibition, actives largely listed as inhibitors; Drosophila S2 Gal4-RORgamma UAS-luciferase reporter, 20 h; P51450; note: nearly all actives have a fitted effect of over 60% in size
Target sequence (P51450 whole entry, looked up, the tested form may be a part): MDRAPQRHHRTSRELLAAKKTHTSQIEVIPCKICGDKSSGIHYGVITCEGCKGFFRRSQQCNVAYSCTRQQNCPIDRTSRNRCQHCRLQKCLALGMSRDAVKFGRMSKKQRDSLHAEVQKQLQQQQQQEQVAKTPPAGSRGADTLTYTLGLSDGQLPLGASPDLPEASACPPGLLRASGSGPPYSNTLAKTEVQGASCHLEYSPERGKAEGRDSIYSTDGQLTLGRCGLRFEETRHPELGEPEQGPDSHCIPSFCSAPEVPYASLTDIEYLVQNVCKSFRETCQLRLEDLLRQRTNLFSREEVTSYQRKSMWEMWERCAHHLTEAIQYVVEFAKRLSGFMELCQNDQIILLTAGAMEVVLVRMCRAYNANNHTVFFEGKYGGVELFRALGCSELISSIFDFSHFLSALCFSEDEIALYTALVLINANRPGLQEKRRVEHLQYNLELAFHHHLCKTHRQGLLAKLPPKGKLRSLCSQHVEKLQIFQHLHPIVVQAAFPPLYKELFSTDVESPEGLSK
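Stably transfected Drosophila Schneider cells are the test system, with ROR gamma fused to Gal4 and luciferase under UAS control; luminescence is read after 20 hr of 700 uM copper sulfate induction at ambient temperature.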
DT40 TDP1 no CPT – qHTS for Inhibitors of human tyrosyl-DNA phosphodiesterase 1 (TDP1): qHTS in cells in absence of CPT; DT40 Tdp1-/- hTDP1 cells, no CPT, ATP luminescence, 48 h; Potency, µM (series often up to 46.2 µM), for inactives: top-dose activity change, negative = growth inhibition, usual class: inhibitors; 420,000 tested, 15% active; AID 686978, 2013; note: nearly all actives have a fitted effect of over 55% in size
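Compound effects on proliferation are scored in DT40 Tdp1-/-;hTDP1 cells in the absence of CPT. ATP levels (CellTiter-Glo luminescence) are recorded after a ≥48 hr, 37 °C incubation.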
DT40 TDP1 CPT – DT40-hTDP1 cell growth loss with CPT | chicken DT40 Tdp1-/-;hTDP1 cells + 20 nM CPT, ATP luminescence, 48 h | Potency, µM (top dose mostly 46.2 µM), without a hit: at the top dose activity change, negative = growth inhibition, hits mostly inhibitors | 420,000 tested, 12% active; note: nearly all actives have a fitted effect of over 55% in size
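Chicken DT40 Tdp1-/- cells stably complemented with human TDP1 were seeded at 400 cells/well in medium containing 20 nM camptothecin, exposed to pin-transferred compounds, and grown at 37 °C for at least 48 hr. Viability was read as ATP luminescence.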
The depositor's hits bear a star; [ ] = remark or other dose. Calls come from the whole dose curve; as a rule, active = well fitted curve in the direction sought with a large enough effect; inconclusive = small, poorly fitted or top-dose-only effect, or another doubt; inactive = no such curve, though single readings can be large; an effect the other way counts as inactive or inconclusive. % is set by controls: 0 for no effect and ±100 for the full control effect; potency is the fitted concentration of half-maximal effect.

Results for O=C(NCc1ccccc1Cl)[C@H]1CCCN1C(=O)[C@H]1CCCN1C(=O)c1ccccc1 ?
DT40 TDP1 no CPT: -13.7%; DT40 TDP1 CPT: -19.7%

What do the screens show for `CCc1nc2c(OCc3ccccc3)cccn2c1N(C)C(=O)COc1ccccc1`?
DT40 TDP1 no CPT: inconclusive; DT40 TDP1 CPT: 23.1µM*

What do the screens show for `COc1ccc(-c2cnc3c(NC=O)cc(-c4ccc(C(=O)N5CCOCC5)cc4)cn23)cc1OC`?
DT40 TDP1 no CPT: 3.26µM*; DT40 TDP1 CPT: 4.11µM*

How did CN(C(=O)c1ccc(NC(=O)Cc2ccc(NC(=O)C3CCN(C(=O)C4CCC4)CC3)cc2)cc1)C1CCCC1 do in these assays?
DT40 TDP1 no CPT: -25.4%; DT40 TDP1 CPT: -29.3%

Results for CC(=O)N(c1cccc(Br)c1)c1nc(C)cc(C)c1C#N ?
Gal4-VP16 FLuc: 0.0%; TDP1 inh: 1.2%; RORgamma inh: 27.2%; DT40 TDP1 no CPT: -11.6%; DT40 TDP1 CPT: 8.6%

How did CC(=O)OC1CC2C(C)(C)CCC(=O)[C@@]2(C)C2CC[C@@]3(C)C(c4ccoc4)OC(=O)C4OC43[C@]12C (stereo not given in full) do in these assays?
Gal4-VP16 FLuc: -1.3%; TDP1 inh: 8.6%; RORgamma inh: 7.4%; DT40 TDP1 no CPT: 16.2%; DT40 TDP1 CPT: 10.8%

Results for COc1ccccc1CNC(=O)COC(=O)c1cc(=O)[nH]c2ccccc12 ?
TDP1 inh: 0.2%; DT40 TDP1 no CPT: 1.9%; DT40 TDP1 CPT: -0.4%

How did O=C(Nc1ccccc1N1CCN(c2ccc(F)cc2)CC1)C1CCCCC1 do in these assays?
Gal4-VP16 FLuc: -4.8%; TDP1 inh: 1.0%; RORgamma inh: -7.4%; DT40 TDP1 no CPT: 8.6%; DT40 TDP1 CPT: -6.8%

Results for O=C(CCNC(=O)c1ccccc1Cl)NCCc1ccc(Cl)cc1 ?
Gal4-VP16 FLuc: 3.4%; RORgamma inh: 23.7%; DT40 TDP1 no CPT: 1.6%; DT40 TDP1 CPT: -23.3%

Results for COc1ccc(CCN2CCCC(CN(C)Cc3cc(OC)c(OC)c(OC)c3)C2)cc1 (stereo not given) ?
Gal4-VP16 FLuc: 8.6%; RORgamma inh: -19.4%; DT40 TDP1 no CPT: 16.4µM*; DT40 TDP1 CPT: 20.6µM*

What do the screens show for `CNC(=O)C1CCC(Cn2c(=O)c3sccc3n(CC(=O)N3CCCCC3C)c2=O)CC1` (stereo not given)?
TDP1 inh: 3.2%; DT40 TDP1 no CPT: -8.1%; DT40 TDP1 CPT: -17.3%

What do the screens show for `COc1ccc(C2=CC(=O)C[C@H](c3ccc(OC)cc3)C2)cc1`?
TDP1 inh: -0.6%; DT40 TDP1 no CPT: inconclusive; DT40 TDP1 CPT: -23.6%

What do the screens show for `Cc1ccccc1C(=O)NNC1=NCCC1`?
Gal4-VP16 FLuc: 14.1µM*; TDP1 inh: 5.6%; RORgamma inh: 12.6µM*; DT40 TDP1 no CPT: -0.8%; DT40 TDP1 CPT: -2.2%

What do the screens show for `COCCN=C1NN=C(c2cc(C)n(CC3CCCO3)c2C)CS1` (stereo not given)?
Gal4-VP16 FLuc: 5.9%; TDP1 inh: 0.0%; RORgamma inh: -15.4%; DT40 TDP1 no CPT: inconclusive; DT40 TDP1 CPT: inconclusive

What do the screens show for `COc1cc(/C=C2/C(=N)N3C=CSC3=NC2=O)ccc1OCCCOc1ccccc1C`?
Gal4-VP16 FLuc: 2.82µM*; TDP1 inh: 9.6%; RORgamma inh: 4.47µM*; DT40 TDP1 no CPT: inconclusive; DT40 TDP1 CPT: inconclusive

Results for COc1ccc2c(-c3cnc(N4CCOCC4)nc3)c(-c3ccc(S(C)(=O)=O)cc3)sc2c1 ?
TDP1 inh: -0.1%; DT40 TDP1 no CPT: 14.6µM*; DT40 TDP1 CPT: 14.6µM*

What do the screens show for `CC(=O)N1CCc2c(sc(NC(=O)CSc3ccccc3)c2-c2nc3ccccc3s2)C1`?
TDP1 inh: -5.2%; DT40 TDP1 no CPT: 10.3µM*; DT40 TDP1 CPT: 13µM*

Results for CCc1ccc(NC(=O)CSc2nc3n[nH]c(C)c3c(=N)n2-c2ccccc2C)cc1 ?
TDP1 inh: -6.6%; DT40 TDP1 no CPT: inconclusive; DT40 TDP1 CPT: inconclusive

How did CC(=O)Oc1c(Sc2ccccc2[N+](=O)[O-])c(C)nn1C(C)(C)C do in these assays?
Gal4-VP16 FLuc: 7.2%; TDP1 inh: 5.1%; RORgamma inh: 4.0%; DT40 TDP1 no CPT: inconclusive; DT40 TDP1 CPT: -0.9%

Results for COCCn1c(CN(C)Cc2ccccc2)nc2c1c(=O)n(C)c(=O)n2C ?
Gal4-VP16 FLuc: -10.1%; TDP1 inh: 0.0%; RORgamma inh: 18.0%; DT40 TDP1 no CPT: inconclusive; DT40 TDP1 CPT: inconclusive

How did COc1cc(C(=O)OCC#N)ccc1OCc1c(C)noc1C do in these assays?
Gal4-VP16 FLuc: -7.0%; TDP1 inh: 2.7%; RORgamma inh: -23.6%; DT40 TDP1 no CPT: 23.1µM*; DT40 TDP1 CPT: inconclusive

How did Cc1ccc(NC(=O)NC(=O)CN2CCCC2c2ccc3c(c2)OCCO3)cc1C (stereo not given) do in these assays?
TDP1 inh: 2.0%; DT40 TDP1 no CPT: inconclusive; DT40 TDP1 CPT: 29.1µM*

Results for C=CCC[C@@H](Cc1ccc(F)cc1)C(=O)OC[C@@H](Cc1c[nH]c2ccccc12)NC(=O)[C@@H](CC=C)CC(=O)N(CCO)Cc1ccccc1 ?
TDP1 inh: 5.9%; DT40 TDP1 no CPT: 23.1µM*; DT40 TDP1 CPT: inconclusive

Results for O=C(CSC1=NS(=O)(=O)c2ccccc2N1)Nc1cccc(F)c1 ?
DT40 TDP1 no CPT: -3.3%; DT40 TDP1 CPT: 1.7%

How did C=CCSc1nnc2n(CCc3ccccc3)c(=O)c3c4c(sc3n12)COC(C)(C)C4 do in these assays?
Gal4-VP16 FLuc: -9.0%; TDP1 inh: -1.8%; RORgamma inh: -17.0%; DT40 TDP1 no CPT: inconclusive; DT40 TDP1 CPT: 23.1µM*

How did CCCC1C(C(=O)OCC)=C(C)NC(C)=C1C(=O)OCC do in these assays?
Gal4-VP16 FLuc: -5.2%; TDP1 inh: -4.7%; RORgamma inh: 17.5%; DT40 TDP1 no CPT: -23.9%; DT40 TDP1 CPT: inconclusive

How did c1ccc(CCc2nc3ccccc3[nH]2)cc1 do in these assays?
Gal4-VP16 FLuc: -5.0%; TDP1 inh: 6.0%; RORgamma inh: 1.8%; DT40 TDP1 no CPT: inconclusive; DT40 TDP1 CPT: -23.4%

What do the screens show for `CC(C)Oc1ccccc1/C=N/NC(=O)c1ccc(F)cc1`?
Gal4-VP16 FLuc: 5.7%; TDP1 inh: 7.7%; RORgamma inh: -36.9%; DT40 TDP1 no CPT: 1.5%; DT40 TDP1 CPT: -2.2%

What do the screens show for `Cc1ccc(C(=O)OCC(=O)N2CC(C)CC(C)C2)cc1S(=O)(=O)N1CCOCC1` (stereo not given)?
Gal4-VP16 FLuc: 4.6%; TDP1 inh: -0.6%; RORgamma inh: 35.8%; DT40 TDP1 no CPT: -26.6%; DT40 TDP1 CPT: -15.5%

Results for Cc1ccc(S(=O)(=O)N2CCOCC2)cc1C(=O)N1CC(C)CC(C)C1 (stereo not given) ?
TDP1 inh: 0.9%; DT40 TDP1 no CPT: inconclusive; DT40 TDP1 CPT: -26.6%
